According to PubChem BioAssay (NCATS):
Results filed as inconclusive are left out. The source made the active and inactive calls. Calls follow the shape of the dose curve; as a rule, active = well fitted cell-killing curve with a large enough effect; inconclusive = small, poorly fitted or top-dose-only effect, or effect the other way; inactive = flat fitted curve, though single readings scatter. Where a SMILES comes first, the peptide text is derived from it. The star is where a group is joined. AMC = Cc1cc(=O)oc2cc(N*)ccc12; Cbz = O=C(OCc1ccccc1)*

Experiments:
Experiment in all cases: Primary qHTS to identify gynecologic anti-cancer compounds using libraries of approved drugs and bioactive compounds (AID 1345084); also: nearly all actives have a fitted effect of over 55% in size
C33A = conditions: Gynecologic cancer cell panel viability, ATPlite luminescence, 48 h; series mostly up to 57.5 µM
Summary of the method: (§1)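 Five-point cytotoxicity, 48 h drug exposure at 37 C, 5% CO2, on cells seeded 16 h beforehand. ATP content read by ATPlite luminescence.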

CAOV3 = conditions: Gynecologic cancer cell panel viability, ATPlite luminescence, 48 h; series mostly up to 57.5 µM
Summary of the method: as §1

CASKI = conditions: Gynecologic cancer cell panel viability, ATPlite luminescence, 48 h; series mostly up to 57.5 µM
Summary of the method: as §1

Es-2 = conditions: Gynecologic cancer cell panel viability, ATPlite luminescence, 48 h; series mostly up to 57.5 µM
Summary of the method: as §1

HeLa = conditions: Gynecologic cancer cell panel viability, ATPlite luminescence, 48 h; series mostly up to 57.5 µM
Summary of the method: as §1

Hek293T = conditions: Gynecologic cancer cell panel viability, ATPlite luminescence, 48 h, control line for the selectivity index; series mostly up to 57.5 µM
Summary of the method: as §1

JEG-3 = conditions: Gynecologic cancer cell panel viability, ATPlite luminescence, 48 h; series mostly up to 57.5 µM
Summary of the method: as §1

OV90 = conditions: Gynecologic cancer cell panel viability, ATPlite luminescence, 48 h; series mostly up to 57.5 µM
Summary of the method: as §1

PA-1 = conditions: Gynecologic cancer cell panel viability, ATPlite luminescence, 48 h; series mostly up to 57.5 µM
Summary of the method: as §1

SKOV3 = conditions: Gynecologic cancer cell panel viability, ATPlite luminescence, 48 h; series mostly up to 57.5 µM
Summary of the method: as §1

Tov-21-G = conditions: Gynecologic cancer cell panel viability, ATPlite luminescence, 48 h; series mostly up to 57.5 µM
Summary of the method: as §1

Tov112D = conditions: Gynecologic cancer cell panel viability, ATPlite luminescence, 48 h; series mostly up to 57.5 µM
Summary of the method: as §1

Measured: Potency

C=C(C)[C@@H]1CC[C@]2(C(=O)O)CC[C@]3(C)[C@H](CCC4[C@@]5(C)CCC(=O)C(C)(C)C5C(O)C[C@]43C)C12 (stereo not given in full)
inactive: all assays above

OCC1=C[C@@H](O)[C@@H]2C=CO[C@@H](O[C@@H]3O[C@H](CO)[C@@H](O)[C@H](O)[C@H]3O)[C@H]12
inactive: all assays above

C=CC1(C)CC2CCC3C(C)(C(=O)O)CCCC3(C)C2=CC1=O (stereo not given)
inactive: all assays above

CC(C)CC(=O)NCCn1cc(C(=O)O)c(=O)cc1C(O)c1ccccc1 (stereo not given)
inactive: all assays above

CC(=O)OCC1=C[C@@H]2OC(=O)C3=CO[C@@H](O[C@@H]4O[C@H](CO)[C@@H](O)[C@H](O)[C@H]4O)[C@H]1[C@@H]32
inactive: all assays above

O=C(OC[C@H]1O[C@H](O[C@]2(CO)O[C@H](CO)[C@@H](O)[C@@H]2O)[C@H](O)[C@@H](O)[C@@H]1O)c1ccc(O)cc1
inactive: all assays above

C=C1CCC2C(C)(C)CC(=O)CC2(C)C1CCC(C)CCO (stereo not given)
inactive: all assays above

Cc1cc(=O)oc2cc(NC(=O)[C@H](CCC(=O)O)NC(=O)[C@H](CC(C)C)NC(=O)[C@H](CC(C)C)NC(=O)OCc3ccccc3)ccc12 (Cbz-Leu-Leu-Glu-{AMC})
inactive: all assays above

C=CCc1cc(OC)c(OC(C)C(O)c2ccc(O)c(OC)c2)c(OC)c1 (stereo not given)
inactive: all assays above

COc1cc(C(=O)OC[C@@]2(O)CO[C@@H](O[C@H]3[C@H](Oc4ccc(O)cc4)O[C@H](CO)[C@@H](O)[C@@H]3O)[C@@H]2O)cc(OC)c1O
inactive: all assays above

CC1CCC2C(C)(C)[C@H](O)CC[C@]2(C)C12Cc1c(O)cc3c(c1O2)CN(C(CCC(=O)O)C(=O)O)C3=O (stereo not given in full)
inactive: all assays above

CC(=O)OC1CC2C(C)(C)C(=O)C=CC2(C)C2CC(=O)C3=C(CCC3C3=CC(O)OC3=O)C12C (stereo not given)
inactive: all assays above

CC(CC12CCCN1C(=O)C1CCCN1C2=O)OC(N)=O (stereo not given)
inactive: all assays above

CC(=O)OC[C@@]12C(=O)C[C@@H](C)[C@]3(C[C@@H](c4ccoc4)OC3=O)[C@H]1CC[C@H](OC(C)=O)[C@]21CO1
inactive: all assays above

C=C1C[C@]23C[C@H]1CC[C@H]2[C@]1(C)CC[C@H](O)[C@@](C)(C(=O)O)[C@H]1[C@@H]3C(=O)O
inactive: all assays above
